Sampled rows, rich in hits. Any-hit rate of the full collection: about 28%.
CYP2C9 inh – blockers of cytochrome P450 2C9 activity – biochemical, luminescence, ADME assay, primary screen | P11712 | CYP2C9 Supersomes, luciferin-H conversion | inhibition, % at 5 µM | 96,000 compounds, 20% hits | AID 777, 2007;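 active means blocking of liver enzyme CYP2C9 beyond about 50% at 5 µM, limit read from the data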
CYP2C19 activ – human CYP2C19 activators, primary screen, biochemical, luminescence; activation factor at 5 µM; 96,000 tested, under 10 active; recombinant CYP2C19, luciferin-H EGE luminescence; active compounds read high; 0 = fully inhibited enzyme, 1 = untreated enzyme; AID 1025, 2008; Cytochrome P450 2C19 (Homo sapiens), P33261;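 active means activation factor of at least 2 at 5 µM in the primary screen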;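 further: 0 = wells with 2.5 mM tranylcypromine and 1 = vehicle-only wells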
PLK1 PBD inh – Plk1 polo box domain binding inhibitors, primary screen, biochemical, fluorescence polarization; inhibition, %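 (tested at about 20 µM)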; Serine/threonine-protein kinase PLK1 (Homo sapiens), P53350; 97,000 compounds, 0.13% hits; Plk1 PBD phosphopeptide binding; in the data active means inhibition above about 34%, passing the limit was not always enough
Target sequence (P53350 whole entry, looked up, the tested form may be a part): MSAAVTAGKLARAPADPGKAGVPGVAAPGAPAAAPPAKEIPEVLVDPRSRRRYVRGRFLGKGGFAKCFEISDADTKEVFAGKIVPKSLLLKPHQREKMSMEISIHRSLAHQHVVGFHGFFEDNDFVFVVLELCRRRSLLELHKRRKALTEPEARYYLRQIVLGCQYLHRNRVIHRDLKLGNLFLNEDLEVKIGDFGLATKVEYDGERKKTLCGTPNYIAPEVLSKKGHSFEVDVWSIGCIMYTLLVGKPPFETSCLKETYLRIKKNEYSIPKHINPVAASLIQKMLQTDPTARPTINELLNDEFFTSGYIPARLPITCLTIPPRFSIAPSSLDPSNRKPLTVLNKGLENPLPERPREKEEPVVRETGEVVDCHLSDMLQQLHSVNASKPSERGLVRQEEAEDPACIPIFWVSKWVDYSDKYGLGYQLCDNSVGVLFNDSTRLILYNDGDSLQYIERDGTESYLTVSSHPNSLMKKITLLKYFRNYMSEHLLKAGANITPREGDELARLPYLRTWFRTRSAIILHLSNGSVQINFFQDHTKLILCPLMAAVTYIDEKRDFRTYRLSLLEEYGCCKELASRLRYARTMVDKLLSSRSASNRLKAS
CYP2C19 inhib – blockers of cytochrome P450 2C19 activity – biochemical, luminescence, ADME assay, primary screen | CYP2C19 Supersomes, luciferin-H EGE luminescence, 30 min | 96,000 compounds, 21% hits | inhibition, % at 5 µM | P33261;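 active means CYP2C19 inhibition above a set limit at 5 µM in the primary screen, cut at about 50% in these data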;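 further: plate controls were negative control wells for no effect and 2.5 mM tranylcypromine positive control for full effect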
CYP2C9 act – human CYP2C9 activators, primary screen, biochemical, luminescence. recombinant CYP2C9, luciferin-H conversion; active compounds read high; factor 1 = untreated enzyme, 0 = blocked. Cytochrome P450 2C9 (Homo sapiens), P11712. activation factor at 5 µM. 96,000 compounds, 1.4% hits;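 active means activation factor of 2 or more for CYP2C9 at a 5 µM dose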;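 further: 0 = sulfaphenazole-blocked wells and 1 = vehicle-only wells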
PLK1 inh – human PLK1 kinase inhibitors, primary screen, biochemical, TR-FRET. Serine/threonine-protein kinase PLK1 (Homo sapiens), P53350. recombinant PLK1 kinase, TR-FRET peptide phosphorylation. inhibition, % at 10 µM. 97,000 compounds, 0.53% hits. AID 619, 2007;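 active means inhibition of 50% or more in the single-concentration screen; inactive means inhibition below 50%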;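 further: 0% = DMSO max control and 100% = H-89 dihydrochloride min control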
* marks the source's active call; other numbers are inactive results; / = no result shown.

SMILES | CYP2C9 inh | CYP2C19 activ | PLK1 PBD inh | CYP2C19 inhib | CYP2C9 act | PLK1 inh
O=S(=O)(Nc1ccccc1)c1ccc(Oc2ncc(C(F)(F)F)cc2Cl)cc1 | 20.6 | 0.9 | -3.7 | 7.1 | 0.8 | -8.5
Cc1ccc(NC(=O)Cn2cccc2)c(Br)c1 | -0.3 | 0.7 | 16.3 | 31.1 | 1 | -7.3
COc1ccc(S(=O)(=O)Nc2cc(C(=O)NCCC(C)C)ccc2N2CCOCC2)cc1 | 60.6* | 0.5 | -9.0 | 45.5 | 0.4 | -2.0
Cc1cc(OC(=O)c2ccc(Cl)cc2Cl)nc(C)n1 | -9.7 | 1.1 | -0.3 | -6.1 | 1.1 | -4.4
Cc1cccc(CSCCNC(=O)c2ccc(N(C)S(=O)(=O)c3ccccc3)cc2)c1 | 88.8* | 0.4 | -18.0 | 60.9* | 0.1 | -6.3
CCOc1cc(/C=N\NC(=O)c2ccc(NC(=O)CC)cc2)ccc1OC(=O)c1ccccc1 | 8.6 | 1.1 | -14.9 | -6.2 | 0.9 | -9.8
COC(=O)C1=C(C)NC(=O)NC1c1ccc(OCC(=O)N2CCCCC2)cc1 (stereo not drawn) | 11.2 | 1.1 | 1.3 | -9.0 | 0.9 | -0.8
O=C(c1ccc(Br)o1)N(c1ccc(Br)cc1)C1C=CS(=O)(=O)C1 (stereo not drawn) | 58.8* | 0.1 | -11.6 | 86.1* | 0.4 | -9.3
CCS(=O)(=O)NCc1ccc2c(c1)cc(C)n2C | 59.9* | 0.5 | 10.4 | 54.2* | 0.4 | -3.3
O=C(Nc1nccs1)c1cc(S(=O)(=O)N2CCCCC2)ccc1Cl | -11.2 | 1 | / | 1.9 | 1.1 | /
COc1ccc(-n2nc(C(=O)O)c3ccccc3c2=O)c(OC)c1 | -7.0 | 1 | / | -2.9 | 1.1 | /
COc1ccc(N(CC(=O)NC2CCCC2)S(=O)(=O)c2c(C)[nH]c(=O)[nH]c2=O)cc1 | 43.0 | 0.9 | 23.6 | 5.3 | 0.6 | -14.5
CCOCC(=O)Nc1cccc(C(=O)OCC)c1 | 14.7 | 0.8 | 0.2 | 20.9 | 0.9 | -5.5
O=C(O)CCC(=O)NNC(=O)CCCOc1ccc(Cl)cc1Cl | -24.6 | 1.2 | 9.2 | -20.6 | 1.2 | -13.8
CCN(C(=O)c1cc2cccc(OC)c2oc1=O)C1CCCCC1 | / | / | 6.5 | / | / | 16.8
Cn1cccc1C(=O)OCc1cc(Cl)cc2c1OCOC2 | -124.0 | 1 | -25.0 | 1.0 | 2.2* | -5.5
Cc1cc(C(=O)CSc2nc3ccccc3o2)c(C)n1CC1CCCO1 (stereo not drawn) | 1.0 | 0.7 | 0.0 | 26.7 | 1 | -10.6
CCN(Cc1ccccc1)C(c1cc2ccc(C)cc2[nH]c1=O)c1nnnn1CCOC (stereo not drawn) | 55.2* | 0.9 | -27.0 | 7.0 | 0.4 | -11.4
COc1ccc(N=CC2=C(O)CC(C)(C)CC2=O)cc1 | 25.3 | 0.8 | -29.0 | 21.2 | 0.7 | -3.8
CCOc1ccc(S(=O)(=O)NCCC(=O)OC(C)C(=O)N2CCc3ccccc32)cc1 (stereo not drawn) | -113.9 | 0.5 | 9.1 | 50.3* | 2.1* | -1.0
CC(=O)/C(C#N)=C1\NC(=O)C(Cc2ccccc2Cl)S1 (stereo not drawn) | / | / | -16.5 | / | / | -12.9
Cc1cc(C(=O)CN2C(=O)NC3(CCCc4ccccc43)C2=O)c(C)n1Cc1ccccc1 (stereo not drawn) | 70.6* | 0.4 | 6.4 | 56.3* | 0.3 | -2.2
O=C(CSc1ncn[nH]1)c1ccc2c(c1)OCO2 | -18.3 | 0.9 | -19.0 | 8.0 | 1.2 | 1.0
Cc1ccc(/C=N\NC(=O)C2COc3cc4ccccc4cc3O2)o1 (stereo not drawn) | / | / | -11.0 | / | / | -8.2
COc1ccc(CC(NC(C)=O)C(=O)NC2CCN(c3nnnn3-c3ccccc3)CC2)cc1 (stereo not drawn) | -17.8 | 1.2 | / | -16.9 | 1.2 | /
SMILES | CYP2C9 inh | CYP2C19 activ | PLK1 PBD inh | CYP2C19 inhib | CYP2C9 act | PLK1 inh
COc1cc(OC)cc(C(=O)Nc2ccccc2NC(C)=O)c1 | 25.5 | 0.7 | -13.8 | 34.8 | 0.7 | -3.6
C=COC(=O)CSc1snc(SCC(=O)OC)c1C#N | 14.9 | 0.9 | -20.7 | 5.1 | 0.9 | -4.0
CCCSc1nc(SCC(=O)NCc2ccccc2)c2c3c(sc2n1)COC(C)(CC)C3 (stereo not drawn) | 15.0 | 0.9 | 5.2 | 5.2 | 0.8 | -24.0
COc1cccc(C(=O)N/N=C(/c2ccccc2)c2ccccn2)c1 | 41.5 | 0.8 | -11.8 | 15.7 | 0.6 | -21.2
COc1ccc(NC(=O)CSC2=C(C#N)C(c3ccco3)C3=C(CCCC3=O)N2)c(OC)c1 (stereo not drawn) | 85.1* | 0.1 | 20.3 | 92.7* | 0.1 | -4.2
N#Cc1c(-c2cccs2)cc(C2CC2)nc1SCC(N)=O | 12.8 | 0.4 | -7.2 | 58.7* | 0.9 | -7.7
Cc1ccccc1N(CC(=O)NC1CCCC1)C(=O)c1oc(C(C)(C)C)cc1C | 4.1 | 0.9 | -1.6 | 14.7 | 1 | -13.4
CSc1ccc(Cl)c(C(=O)OCC(=O)NC2CC2)c1 | -6.3 | 0.8 | -16.2 | 22.9 | 1.1 | 1.1
CN(CCCNC(=O)C1CCC(=O)N1Cc1ccc(F)cc1)c1ccccc1 (stereo not drawn) | 2.8 | 0.8 | 31.9 | 20.9 | 1 | -6.8
CCc1ccc(NC(=O)Cc2cn(C)c3ccccc23)cc1 | -148.9 | 0.6 | -6.5 | 42.2 | 2.5* | 0.9
Cc1ccsc1-c1nc(CSCC(=O)NCc2ccc3c(c2)OCO3)c(C)o1 | 79.0* | 0.5 | 3.7 | 46.4 | 0.2 | -23.3
COc1ccc(N(CC(=O)Nc2ccc3c(c2)OCCO3)S(=O)(=O)c2c(C)nn(C)c2C)cc1 | 74.5* | 0.5 | 20.7 | 54.7* | 0.3 | -3.0
CCCCOC(=O)CSC1=C(C#N)C(c2ccccc2OC)C(C#N)C(=O)N1 (stereo not drawn) | 54.7* | 0.4 | -9.7 | 63.5* | 0.5 | 0.3
Cc1ccc(C)c(NC(=O)c2ccc(N(C)S(C)(=O)=O)cc2)c1 | 51.4* | 0.9 | -25.8 | 14.2 | 0.5 | -9.6
C=CCN1C(=O)C(O)(CC(=O)c2ccc(N)cc2)c2ccccc21 (stereo not drawn) | -10.6 | 0.4 | 2.5 | 60.0* | 1.1 | -7.3
Cc1ccc(C(=O)Nc2ccc3c(c2)OCO3)cc1 | 26.7 | 0.6 | 16.1 | 37.6 | 0.7 | 1.4
O=C1c2ccccc2C(=O)N1C/C=C/CN1C(=O)c2ccccc2C1=O | 2.4 | 1 | -3.3 | -2.2 | 1 | -0.3
O=C(CCN1C(=O)c2ccccc2C1=O)N1CCC(c2ccccc2)C1 (stereo not drawn) | -12.5 | 0.3 | 22.0 | 72.3* | 1.1 | -11.3
CC(NC(=O)N(Cc1ccccc1)Cc1ccc2c(c1)OCO2)(C(F)(F)F)C(F)(F)F | 92.9* | 0.1 | 0.1 | 85.9* | 0.1 | -3.4
O=C(NCc1cccs1)C1CC(=O)N(c2ccc(F)cc2)C1 (stereo not drawn) | -49.6 | 0.4 | -15.2 | 58.8* | 1.5 | -8.1
CC(C)(C)OC(=O)NCCc1nnc(SCc2ccc(Cl)cc2Cl)o1 | 75.3* | 0.4 | 12.5 | 60.4* | 0.2 | -9.7
Cc1ccc2c(c1)c(C)c(C)n2CC(O)Cn1nnc2ccccc21 (stereo not drawn) | 63.5* | 0.6 | -31.9 | 40.3 | 0.4 | 3.2
C=CCN1C(=O)C(C)(C)Nc2ccccc21 | -22.2 | 1.1 | 2.0 | -5.0 | 1.2 | -17.2
Cc1nc2ccccc2c2oc(C(=O)NCC3COc4ccccc4O3)cc12 (stereo not drawn) | 35.8 | 0.9 | / | 5.3 | 0.6 | /
Cc1ccc(S(=O)(=O)N2CCN(c3nc(C)c4c(c3C#N)CC(C)(C)OC4)CC2)cc1 | 83.0* | 0.2 | / | 76.7* | 0.2 | /

High-throughput results deposited in PubChem BioAssay by several laboratories.
